These results are taken from PubChem BioAssay (NCI).

Molecules are shown by their SMILES. “And” between values parts separate entries of the source, which are not always exact repeats. Equal values may be shown once. Compounds without any hit were thinned out: in the full panel of roughly 83,000, 20% have a hit.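 Single-dose data. Exposure time 48 hours. Values below 10 considered active.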 The source made the active and inactive calls.

The first assay has as its system UACC-62 melanoma. Briefly: NCI-60 one-dose screen, 48 h (100 = growth as untreated, 0 = no growth, -100 = all killed). As to conditions: 10 µM. How it is done:
Growth inhibition of the UACC-62 human tumor cell line is measured as a screen for anti-cancer activity. Cells are grown in 96 well plates and exposed to the test compound for 48 hours. Compounds are tested at a single concentration, which is 10^-5 M for most compounds. The reported endpoint is percent growth (GI% or GIPRCNT), where numbers from 0 - 100% represent growth inhibition, and numbers from -100% - 0 represent cell death. For example, a value of 40 represents 60% growth inhibition. A value of 0 means no net growth occurred over the course of the experiment. A value of -40 indicates 40% of cells at the beginning of the experiment died by the end of the experiment. A value of -100 means all cells are dead at the end of the experiment.
NCI-60 Human Tumor Cell Lines Screen was performed using the standard one-dose NCI protocol, which is described in more detail at https://dtp.cancer.gov/discovery_development/nci-60/default.htm.
Compounds with GIPRCNT values below 10 were considered active. Activity score was based on GIPRCNT using the following formula: […]
Score is 0 for GIPRCNT values of 100 or above, 50 for GIPRCNT values of 0, and 100 for GIPRCNT values of -100.
With `C=CC(C)(C)n1cc(C2=C(O)C(=O)C(c3cn(C(C)(C)C=C)c4ccccc34)=C(O)C2=O)c2ccccc21`, the growth was 100% (inactive).

Still in this assay, the particulars now being: 10 µM unless noted.
Consider `COc1cc(C(=O)NC(=S)NCc2ccncc2)cc(OC)c1OC`, for which the growth is 99.3% (inactive).
`CCOC(=O)N[C@H]1CCc2cc(OC)c(OC)c(OC)c2-c2ccc(SC)c(=O)cc21`: the growth is 39.9% (inactive).
With `CCOC(C=O)OCC`, the growth was 104% (inactive).
On the same count and under the same terms, under `CCCCCC/C=C\CCCCCCCCCc1cc(O)cc(OC)c1O` stands 6.32% (active); under `c1ccc(Oc2c3ccccc3nc3ccccc23)cc1`, 45.7% (inactive); under `CC(C)N(CCCC#N)C(C)C`, 95.2% (inactive).
Consider `CC(=O)Nc1ccc(C(=O)c2ccc(S(=O)(=O)Nc3ccccc3)cc2)cc1`, for which the growth is 83.1% (inactive).
On the same count and under the same terms, to `Cc1ccccc1NC(=O)Oc1ccc(Cl)cc1C(=O)c1ccccc1` belongs 85.4% (inactive); to `COC(CCCl)c1ccc(Cl)cc1` (stereo not given), 107% (inactive).
In the case of `O=[N+]([O-])c1ccc2[nH]c(=S)n(/C=C(/c3ccc(Cl)cc3Cl)S(=O)(=O)Cc3ccc(Cl)cc3Cl)c2c1`, the growth was 101% (inactive).
`O=[N+]([O-])c1ccc(-c2nc(N(CCO)CCO)c3ccccc3n2)o1`: the growth was -71.6% (active).
For the molecule `CCNC(=O)Oc1ccc[nH]c1=O`, the growth is 96.1% (inactive).
Same read-out and setting: under `COc1ccc2c(ccc[n+]2C)c1` stands 95.5% (inactive).
With `NC(=S)N/N=C/c1ccc(OC(=O)COc2ccc(Cl)cc2)cn1`, the growth is 8.53% (active).
Take `NNc1ncnc2c1ncn2C1OC(CO)C(O)C1O` (stereo not given): the growth was 60.5% (inactive).
Same read-out and setting: under `C=C1C(=O)C2CCN1CC2` stands 97.3% (inactive); under `O=C(NCCc1ccccc1)/C(=C\c1ccc(Cl)cc1Cl)NC(=O)c1ccccc1`, 98.6% (inactive); under `COCC(N)=O`, 109% (inactive).
Same read-out and setting: to `COc1c(CNC(=O)CCl)cc2[nH]c(C)cc2c1CNC(=O)CCl` belongs 30.6% (inactive); to `Cc1cccc2ccccc12`, 103% (inactive).
For `COc1cc(-c2ccc(NC(=O)CC(C)=O)c(OC)c2)ccc1NC(=O)CC(C)=O`, the growth is 102% (inactive).
The same measure, in the same setting: to `O=C1NCC2CCCC1C2` (stereo not given) belongs 105% (inactive); to `CC1CN(CCO)CC(C)O1` (stereo not given), 94.1% (inactive).
Same read-out and setting: under `O=S(Cc1ccccc1)/C(=C/NC(=S)Nc1cc(Cl)ccc1Cl)c1ccccc1` (stereo not given) stands 98.6% (inactive); under `CCOC(=O)c1cc(Cl)c(O)c(Cl)c1`, 105% (inactive).
Same read-out and setting: to `CCOC(=O)/C(O)=C(\C=N\C(=S)Nc1ccc(Cl)c(Cl)c1)C(=O)OCC` belongs 88.4% (inactive).
For `O=C(Nc1ccc([N+](=O)[O-])cc1)C(=O)Nc1ccc([N+](=O)[O-])cc1`, the growth was 97% (inactive).
Take `OCC1CCC(O)C(CO)N1` (stereo not given): the growth was 105% (inactive).
Same read-out and setting: under `Oc1ccc(CCC2CCNc3ccccc32)cc1` (stereo not given) stands 72% (inactive); under `CC(=O)OCC1OC(n2cnc3c(=S)nc(N)[nH]c32)C(OC(C)=O)C1OC(C)=O` (stereo not given), 65.2% (inactive).
The same measure, in the same setting: to `CCN(CC)CCOC(=O)Nc1c(C(C)C)cccc1C(C)C` belongs 93.3% (inactive); to `CC(C)N(C(=O)c1ccccc1)C(C)C`, 108% (inactive).
For the molecule `C=C(C)[C@@H]1CC[C@]2(CO)CC[C@]3(C)[C@H](CC[C@@H]4[C@@]5(C)CC[C@H](O)C(C)(C)[C@@H]5CC[C@]43C)[C@@H]12`, the growth was 60.5% (inactive).
Still for that read-out and setting: to `CCOC(=O)c1cc(C)[nH]c(=O)c1C#N` belongs 104% (inactive).
The same measure, in the same setting: to `Clc1cccc(Cl)c1C1CSc2ccccc2N=C1c1ccccc1` (stereo not given) belongs 68.9% (inactive); to `CC(=O)Nc1ccc(O)c(C)c1`, 104% (inactive).
Still for that read-out and setting: under `c1ccc2[nH]c(Cc3nc4ccccc4[nH]3)nc2c1` stands 105% (inactive); under `CC(=O)c1ccc(C)cc1`, 105% (inactive).

The same assay, now with this note: 100 µM.
Consider `C=CC(C)(C)n1cc(C2=C(O)C(=O)C(c3cn(C(C)(C)C=C)c4ccccc34)=C(O)C2=O)c2ccccc21`, for which the growth was -85.8% (active) and -96.5% (active).
